# Measurements taken from paper PMC10668032, “Altered binding affinity of SIX1-Q177R correlates with enhanced WNT5A and WNT pathway effector expression in Wilms tumor”.
# Over roughly 33,000 sequences, “e-score” has its median near -0.05; the highest 2% begin near 0.38. The full list was thinned out, with the highest values kept by preference.
# Biological target: T1, SIX1-Q177R homeodomain (human, UniProt Q15475 108-198, Q177R)
# T1 sequence: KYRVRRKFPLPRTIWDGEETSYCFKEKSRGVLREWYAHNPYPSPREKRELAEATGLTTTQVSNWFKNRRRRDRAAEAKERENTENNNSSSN
# Assay: universal protein binding microarray; Universal all-10-mer PBM (8x60K, AMADID 030236), 300 nM GST-tagged protein, Alexa Fluor 488 anti-GST; buffer, salt, pH and temperature not stated (as in Berger); high values mean tight binding
# Conditions: protein: ivt; tags: N-terminal GST; dsDNA, one strand shown
# Summary of the method: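 Duplicate protein binding microarrays (universal 'all 10-mer', 8×60K format) were incubated with GST-tagged homeodomains at 300 nM final concentration. Binding was quantified as 8-mer E-scores with the Universal PBM Analysis Suite.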
row,Sequence,binding signal [E-score]
1,CATCCACA,0.177 ± 0.00969
2,ACCCTGTA,0.153 ± 0.0186
3,AGCTACAC,0.435 ± 0.00848
4,CTATAACA,0.228 ± 0.0138
5,CGATACCG,0.233 ± 0.0113
6,ACCTCCGA,0.172 ± 0.0111
7,CCGATCCA,0.188 ± 0.0051
8,TAGTATCA,0.221 ± 0.0229
9,GTTGTACA,0.223 ± 0.0201
10,CACACCGA,0.405 ± 0.0194
11,CCACCCGG,0.201 ± 0.0191
12,AGTGTCAT,0.462 ± 0.0172
13,CTAAGACA,0.2225 ± 0.00145
14,CACCGATG,0.32 ± 0.0273
15,CACCGTCA,0.209 ± 0.0101
16,ATAACACG,0.402 ± 0.0181
17,AGGTGACA,0.251 ± 0.0589
18,CAAACTAG,0.152 ± 0.0273
19,AGTGGATC,0.216 ± 0.0109
20,CAAGTGTA,0.392 ± 0.0272
21,ACACGCTG,0.389 ± 0.00589
22,ACCCGCCA,0.152 ± 0.0278
23,ACTCCACA,0.206 ± 0.00721
24,GTAACAGA,0.16 ± 0.00854
25,CTTGCACC,0.166 ± 0.00933

row,Sequence,binding signal [E-score]
1,CCCGAGTA,0.167 ± 0.00344
2,CGCGGGTA,0.273 ± 0.00467
3,GCATACAC,0.406 ± 0.00565
4,ACCCACAC,0.348 ± 0.0152
5,AACACTGG,0.37323 ± 0.000191
6,GCGCGACA,0.155 ± 0.0207
7,GATACACC,0.469 ± 0.00549
8,ACGTGTGG,0.218 ± 0.0138
9,TATTCTAA,0.213 ± 0.0183
10,CCCCCGGA,0.263 ± 0.00617
11,CTCGATCC,0.201 ± 0.00608
12,GTTGGGGA,0.218 ± 0.00618
13,ACCAGGTG,0.217 ± 0.0167
14,CCCATACA,0.192 ± 0.0397
15,GCACCGTA,0.201 ± 0.0112
16,ATGGGGTG,0.342 ± 0.0155
17,GTATCTCA,0.158 ± 0.00253
18,GACACTGA,0.403 ± 0.0214
19,CGGGGTTA,0.22 ± 0.0181
20,ACACTTTG,0.31 ± 0.0292
21,AGGTGACT,0.165 ± 0.006
22,CACACGTC,0.221 ± 0.00539
23,ACCCAGCG,0.168 ± 0.00443
24,CGAGACAC,0.389 ± 0.0103
25,AACACCAA,0.46725 ± 0.00029

row,Sequence,binding signal [E-score]
1,CACTTCAC,0.154 ± 0.0408
2,GGAGTCGA,0.227 ± 0.0424
3,ACGTAGTG,0.23 ± 0.0205
4,GAGGGTTA,0.185 ± 0.00774
5,GTGTGTAA,0.337 ± 0.0168
6,ACCCGGAA,0.272 ± 0.0105
7,ACCCCAGA,0.201 ± 0.039
8,ACACTTAA,0.316 ± 0.0276
9,ATACCCCC,0.364 ± 0.0151
10,ACACTCGC,0.385 ± 0.0258
11,CTCGTGTA,0.398 ± 0.00843
12,CACCAAAA,0.217 ± 0.0236
13,CCCCCCTA,0.232 ± 0.01
14,GGGTTTAA,0.232 ± 0.0257
15,ACATAGTG,0.19 ± 0.00926
16,GTCACACA,0.215 ± 0.0441
17,ACACGCAT,0.383 ± 0.00385
18,GTTGGACA,0.245 ± 0.0116
19,GCACCCCA,0.257 ± 0.053
20,GGGCACAC,0.284 ± 0.0218
21,AATGATAC,0.212 ± 0.0688
22,ATGGGTGC,0.154 ± 0.0381
23,CCACACGA,0.234 ± 0.0111
24,CACTACGG,0.188 ± 0.0252
25,AGACACCT,0.4528 ± 0.0033

row,Sequence,binding signal [E-score]
1,CCGTTGAC,0.16 ± 0.0161
2,CGTATGAC,0.199 ± 0.0291
3,GACACGAA,0.331 ± 0.0274
4,CGGTGACA,0.248 ± 0.0377
5,ATTACACG,0.435 ± 0.0178
6,GCACGGTA,0.165 ± 0.0341
7,ACGGAACA,0.212 ± 0.00638
8,ACCTTCCT,0.264 ± 0.0494
9,CCCAACAA,0.199 ± 0.00812
10,ACACCGAT,0.473 ± 0.00479
11,CAGTACCG,0.185 ± 0.0235
12,CACACCGG,0.418 ± 0.0186
13,CACCTGGC,0.152 ± 0.00727
14,ACACCATG,0.4696 ± 0.00232
15,ACACACAC,0.315 ± 0.0422
16,GAAGTGTC,0.387 ± 0.0118
17,GCATAAAC,0.184 ± 0.0176
18,ATAGGTGC,0.193 ± 0.00788
19,AAGGGTAT,0.262 ± 0.0281
20,GACACGCA,0.416 ± 0.0252
21,ATCGGTGC,0.204 ± 0.0156
22,ACCCCTGG,0.163 ± 0.00865
23,AGGGTAAG,0.152 ± 0.023
24,GCAGTGTA,0.415 ± 0.0107
25,ATATACCG,0.15 ± 0.0185

row,Sequence,binding signal [E-score]
1,CCCCCAGG,0.213 ± 0.0301
2,CACCCAAG,0.366 ± 0.00569
3,AACACTCT,0.35 ± 0.036
4,GGGATCCA,0.211 ± 0.0194
5,AAGGTGTG,0.369 ± 0.0137
6,ACCCCTCT,0.304 ± 0.0038
7,ACCATACA,0.3199 ± 0.00166
8,ACTGGCAC,0.152 ± 0.00487
9,GCCGTGTA,0.419 ± 0.00774
10,CGTGTGAG,0.276 ± 0.0289
11,AACACCGA,0.4686 ± 0.00331
12,CAACGACA,0.197 ± 0.0113
13,CACTCTGA,0.239 ± 0.0406
14,ACCCTACC,0.193 ± 0.0205
15,GTGTATGA,0.412 ± 0.0071
16,CACCGTTC,0.3236 ± 0.00306
17,GCACCCGC,0.227 ± 0.0318
18,GAGTCACC,0.157 ± 0.0094
19,GAGGGATC,0.213 ± 0.0344
20,TGTCATAA,0.1985 ± 0.00132
21,ACACCGCA,0.4797 ± 0.00463
22,CGCAATAC,0.276 ± 0.0226
23,AGCGGGTG,0.333 ± 0.0119
24,CGCGCTAC,0.15 ± 0.0294
25,CTTCTACC,0.203 ± 0.0258

row,Sequence,binding signal [E-score]
1,TAGCTACA,0.209 ± 0.0332
2,ACCATCCA,0.215 ± 0.0116
3,AGAACACC,0.459 ± 0.00494
4,CACACTCG,0.3527 ± 0.00165
5,ACCACCGC,0.199 ± 0.00668
6,CCCGGTAC,0.22 ± 0.0152
7,ACATGGTG,0.33 ± 0.0163
8,ACTCGGCA,0.161 ± 0.0126
9,AACAGGTG,0.327 ± 0.0196
10,CAACACTG,0.323 ± 0.00702
11,AAGGATCC,0.178 ± 0.0155
12,CCGATACC,0.361 ± 0.0126
13,AACCCGGA,0.201 ± 0.0406
14,AGGTGTGA,0.4098 ± 0.00286
15,AACCCCGT,0.174 ± 0.0274
16,GATTGAAC,0.162 ± 0.0507
17,ACGCCGAT,0.152 ± 0.0158
18,GGTGTGAA,0.427 ± 0.00482
19,ACGCCCCC,0.19 ± 0.00645
20,CCCGCGTA,0.154 ± 0.0151
21,GTGTACGA,0.43943 ± 0.000382
22,CCCCGGTA,0.284 ± 0.00694
23,ACACGCAC,0.4052 ± 0.00394
24,GTGTCACA,0.462 ± 0.00507
25,CACGAGGG,0.189 ± 0.00843

row,Sequence,binding signal [E-score]
1,CACTTGAC,0.258 ± 0.0158
2,CACGGTAC,0.186 ± 0.0635
3,AACACTGC,0.375 ± 0.0233
4,GTACCTAC,0.152 ± 0.0312
5,AGGGAGTG,0.163 ± 0.00586
6,CACCAGTC,0.2944 ± 0.00254
7,CAGGCAGG,0.186 ± 0.0165
8,CGTGTCAC,0.462 ± 0.0133
9,CGGCGTCA,0.219 ± 0.00435
10,ACCCGACT,0.207 ± 0.0388
11,AGGATACA,0.159 ± 0.0108
12,CCACACCA,0.393 ± 0.0307
13,GATCACAC,0.324 ± 0.0116
14,AGCCCGGG,0.157 ± 0.00865
15,GGGACCCC,0.211 ± 0.0329
16,TGTCAGAA,0.183 ± 0.0293
17,CATGACCC,0.218 ± 0.0214
18,CCCCCGAG,0.188 ± 0.0196
19,ACCGCGTG,0.246 ± 0.00416
20,GTATCGGA,0.2544 ± 0.00158
21,GGGATACC,0.341 ± 0.00451
22,ACGCGGGC,0.164 ± 0.0117
23,AGTACCCC,0.2867 ± 0.00256
24,CAGTACAC,0.433 ± 0.00665
25,ACAACACA,0.232 ± 0.0598

row,Sequence,binding signal [E-score]
1,AGTGTGTG,0.197 ± 0.0254
2,GCACCACC,0.261 ± 0.00493
3,ATCCACAC,0.297 ± 0.0245
4,CCGGTATC,0.284 ± 0.0126
5,AAGTGTCG,0.384 ± 0.00583
6,GAGGTATA,0.18 ± 0.0163
7,CACCGAAG,0.283 ± 0.0113
8,AGTGTCGG,0.4212 ± 0.00372
9,GACGACCC,0.158 ± 0.0499
10,AGGTATCG,0.33 ± 0.00862
11,AGTGTTGG,0.3564 ± 0.000735
12,AGAGTCAT,0.1867 ± 0.000552
13,CGAGTACG,0.19 ± 0.0193
14,CTGGGTAC,0.278 ± 0.0111
15,GTACCCCA,0.247 ± 0.0214
16,CGACCCCC,0.256 ± 0.0448
17,CCATGACA,0.222 ± 0.0113
18,CGGGAACA,0.157 ± 0.0155
19,GCCCACAC,0.255 ± 0.0252
20,ACCGGTGC,0.238 ± 0.0365
21,GGGTGTAC,0.4828 ± 0.00134
22,ACCCAGAA,0.179 ± 0.00761
23,ATTTTACA,0.19 ± 0.0629
24,CTCACACC,0.393 ± 0.0106
25,GGTGCTAC,0.183 ± 0.00715

row,Sequence,binding signal [E-score]
1,CGCACGAC,0.187 ± 0.0218
2,GAAGACAC,0.38 ± 0.00523
3,CCGACCAC,0.192 ± 0.0175
4,GGGTGGTA,0.194 ± 0.0128
5,CACTATAC,0.261 ± 0.0244
6,CGACCTCA,0.168 ± 0.0123
7,CCGGATAC,0.262 ± 0.00585
8,GGGGGTAA,0.354 ± 0.0195
9,GGCCACAC,0.233 ± 0.0102
10,CACGACTA,0.22 ± 0.0605
11,CGCGACAC,0.4355 ± 0.00314
12,ACTTACAC,0.449 ± 0.0178
13,CAAGGATA,0.184 ± 0.029
14,CCCTGCAC,0.178 ± 0.0222
15,ATGTAACA,0.2716 ± 0.000905
16,CACTGTAC,0.194 ± 0.0212
17,CCCTCCCA,0.176 ± 0.0422
18,ATACCGAC,0.173 ± 0.0172
19,CACCCCCA,0.368 ± 0.0341
